PubChem BioAssay AID770 (SRMLSC, 2007)
The campaign covered roughly 3,300 compounds. Fewer than 10 were called active.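 Rule for the calls: active = growth inhibition above 90% in viable cell count at a single dose; inactive = growth inhibition below 90%.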 Only a sample is shown.

Assay: HT29 colon tumor cell growth inhibition, primary screen, imaging, high content imaging, 24 h, CellTiter-Glo (AID 770);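 for condensed nuclei: share of cells whose nuclear area falls below control median minus 1.5 SD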
Conditions: HT29 cell number by imaging, at 10 µM, stronger effect = higher value; for condensed nuclei: measured here: percent cells with condensed nuclei
[1] = measured here: ATP CellTiter-Glo viability

SMILES	growth inhibition	growth inhibition [1] [%]	condensed nuclei [%]
Cc1ccc(N2CN=c3s/c(=C\c4cccnc4)c(=O)n3C2)cc1	8.42% (inactive)	6.47	1.92
N#Cc1c(NCCN)nc(NCc2ccccc2)c2c1CCN(Cc1ccccc1)C2	48.7% (inactive)	41.2	7.1
C=CCN=C(C)C1=C(O)CCC1=O	-21.7% (inactive)	-5.99	1.55
CCn1c(-c2ccco2)n[nH]c1=S	2.65% (inactive)	-3.63	3.02
CCCCCC(=O)N1CC2(C)CN(C(=O)CCCCC)CC(C)(C1)C2=O	-27.8% (inactive)	-0.56	1.67
COc1ccc(N2CCN(c3oc(COc4ccc(Cl)cc4)nc3C#N)CC2)cc1	22.4% (inactive)	12.5	2.73
CCOC(=O)C(NC=O)(NC(C)(C)C)C(=O)OCC	-28.5% (inactive)	-6.54	2.61
COc1ccc(C2Nc3ccccc3C(=O)N2Cc2ccco2)cc1CN1C(=O)c2ccccc2C1=O (stereo not drawn)	-35.2% (inactive)	-9.9	3.89
CC1(C)CC(=O)C=C(NCCO)C1	25.6% (inactive)	9.68	3.37
Cc1ccc(S(=O)(=O)NC(=O)Nc2ncc3c(n2)CC(c2ccco2)CC3=O)cc1 (stereo not drawn)	-27% (inactive)	0.34	2.73
O=C(O)c1c[nH]c2ccc(S(=O)(=O)N3CCOCC3)cc12	-36.6% (inactive)	-2.36	1.85
COc1cccc(CNc2ncc(Br)cc2Br)c1O	28.4% (inactive)	3.03	8.79
Cc1ccc(-c2nnc(OCCN3CCOCC3)c3ccccc23)cc1	30.1% (inactive)	10.1	3.64
CCOc1nc(SCCOc2ccc(C)cc2)nc(N(C)C)n1	-2.97% (inactive)	-13.9	2.83
CCN(CC)c1ccc(C2Nc3cccc4cccc(c34)N2)c(O)c1	39.6% (inactive)	11.2	9.18
Cc1nc2c(c(=O)n1CC1CCCO1)c1nc3ccccc3nc1n2CC(C)C (stereo not drawn)	47.8% (inactive)	4.29	7.73
Cc1[nH]c(=O)[nH]c(=O)c1S(=O)(=O)N1CCCC1	7.67% (inactive)	-13.2	3.07
CCN(CC)c1ccc2cc(C(=O)Nc3ccccn3)c(=O)oc2c1	6.44% (inactive)	-4.18	2.75
COc1cc(C2C(C(=O)c3ccc(C)o3)=C(O)C(=O)N2c2cc(C)on2)cc(OC)c1OC (stereo not drawn)	-22% (inactive)	-13.1	3.21
CCOC(=O)CC1=NC(=O)CS1	7.12% (inactive)	1.44	1.37
CCCCN(C(=O)CCC(=O)O)C1CC(=O)N(c2ccc(OCCC)cc2)C1=O (stereo not drawn)	20.1% (inactive)	7.14	1.69
CCOc1cc(C2Nc3ccccc3C(=O)N2c2ccccc2OC)ccc1O (stereo not drawn)	1.14% (inactive)	-2.4	1.12
CCOc1ccc(-n2c(SCc3ccc(C#N)cc3)nnc2-c2cccnc2)cc1	17.1% (inactive)	-9.28	4.78
COc1ccc2c(c1OC)C(=O)N1c3ccccc3SC21 (stereo not drawn)	-18.9% (inactive)	-15.6	2.15
COC(=O)CSc1nnc(C)c(=O)[nH]1	-50.8% (inactive)	-8.35	0.97
CCOc1ccc(/C(O)=C2/C(=O)C(=O)N(CCN(CC)CC)C2c2ccco2)cc1 (stereo not drawn)	-44.4% (inactive)	-11.1	3.46

SMILES	growth inhibition	growth inhibition [1] [%]	condensed nuclei [%]
O=C(C/C(=N/O)c1ccccc1O)C(F)F	-0.96% (inactive)	-14.3	1.25
Nc1nnc(CSCc2ccc(F)cc2)s1	-13.9% (inactive)	-8.17	3.43
CN1CCN(CCCN2c3ccccc3Sc3ccc(C(F)(F)F)cc32)CC1	95.6% (active)	87.9	15.7
CCCCOc1ccc(CN(C)c2ncnc(N)n2)cc1	56% (inactive)	22.5	6.77
CC(NC(=O)CSc1nnc(COc2ccccc2)o1)c1ccccc1 (stereo not drawn)	2.08% (inactive)	-10.8	4.42
CCN(CC)CCCn1c(C)cc2c(c1=O)C(c1ccccc1)C(C#N)=C(N)O2 (stereo not drawn)	3.77% (inactive)	-0.04	3.21
Cc1ccc(Oc2nc3c(c(=O)n(Cc4ccccc4F)c(=O)n3C)n2C)cc1	1.1% (inactive)	5.27	1.09
CCCOc1ccc(/C(O)=C2/C(=O)C(=O)N(CCN(C)C)C2c2ccncc2)cc1 (stereo not drawn)	-14% (inactive)	-1.78	5.23
CCN(CC)CCNc1nc2c(c(=O)[nH]c(=O)n2C)n1CCOc1ccccc1	-28.8% (inactive)	-0.48	2.26
Cc1c(C)c2cc(Cl)c(O)c(CN3CCCC(C)C3)c2oc1=O (stereo not drawn)	25.4% (inactive)	-6.25	3.35
N#CC(C(=O)NC1CC1)c1nc2ccccc2nc1N1CCN(C/C=C/c2ccccc2)CC1 (stereo not drawn)	-33.2% (inactive)	-7.38	1.95
CC1(C)Cc2c(c(-c3ccccc3Cl)[nH]c(=O)c2C#N)CO1	-42.2% (inactive)	-17.5	1.85
COc1ccc(C(=O)OC(C)CN2CCN(C)CC2)cc1OC (stereo not drawn)	28.2% (inactive)	1.58	5.84
CCOC(=O)c1[nH]c2cc3c(cc2c1NC(=O)CN1CCC(C)CC1)OCO3	37.9% (inactive)	20	3.55
CCOC(=O)CSc1nc(N)c(C#N)c(-c2ccc(OC)cc2)c1C#N	-7.67% (inactive)	-12.5	3.97
Cc1c(/C(O)=C2\C(=O)C(=O)N(CCN(C)C)C2c2cccnc2)cnn1-c1ccccc1 (stereo not drawn)	65.4% (inactive)	24.8	7.5
O=C(C1=C(O)C(=O)N(CCCN2CCOCC2)C1c1ccccn1)c1cc2ccccc2o1 (stereo not drawn)	-11.4% (inactive)	-7.9	2.31
Cc1cc(C)nc(NC2=NCC(=O)N2c2ccccc2)n1	-50.8% (inactive)	-10.6	3.13
CC1(C)CC(=O)C2=C(C1)N(Cc1ccco1)C(=O)C2(NC(=O)c1cccnc1)C(F)(F)F (stereo not drawn)	18.6% (inactive)	-14.4	1.91
CC(C)OC(=O)CC1=NC(=O)CS1	-22% (inactive)	-8.97	3.69
CCc1nc2sc3c(c2c(=O)o1)CCCC3	-25.2% (inactive)	-2.13	2.35
CN1C(=O)c2ccc(N(C)C)cc2C1=O	-24.1% (inactive)	-7.32	1.05
CC1(C)Cc2c(sc3c4nnnn4c4nnnn4c23)CO1	6.59% (inactive)	-3.55	2.72
O=C1C(=O)N(CCCn2ccnc2)C(c2ccccn2)/C1=C(/O)c1ccccc1 (stereo not drawn)	20.5% (inactive)	-11.5	3.21
c1ccc(N2CCN(c3nc(-c4ccccn4)nc4ccccc34)CC2)cc1	4.92% (inactive)	-10.8	11.6
O=C1C2ON(c3ccccc3)C(c3cccnc3)C2C(=O)N1Cc1ccccc1 (stereo not drawn)	13.7% (inactive)	-16.2	2.97

SMILES	growth inhibition	growth inhibition [1] [%]	condensed nuclei [%]
Nc1c2c(nc3ccccc13)N(c1ccccc1)CC2	-26.1% (inactive)	-9.66	3.19
COC(=O)c1ccc(C2/C(=C(/O)c3ccc(OC)cc3)C(=O)C(=O)N2Cc2ccco2)cc1 (stereo not drawn)	26.5% (inactive)	-0.21	4.2
CCOC(=O)NC(O)C(=O)c1cccs1 (stereo not drawn)	-55.2% (inactive)	-7.3	1.51
Cc1ccc(N2C(=O)CC3(CC4C=CC3C4)C2=O)cc1 (stereo not drawn)	-2.66% (inactive)	9.8	2.87
CCSc1nnc(NC(=O)C(CC)(C(F)(F)F)C(F)(F)F)s1	3.79% (inactive)	-3.56	3.03
N#CC1=C2SCC(O)(c3ccccc3)N2C(=O)CC1c1ccccc1 (stereo not drawn)	90.7% (active)	28.5	46
COc1ccc(C2C(C(C)=O)=C(O)C(=O)N2c2nccs2)cc1OC (stereo not drawn)	6.29% (inactive)	-2.95	3.31
N#CC1=C(SCC(=O)c2ccccc2)NC2=C(C(=O)CCC2)C1c1ccco1 (stereo not drawn)	77% (inactive)	12.5	20.4
Cc1cccc(C)c1NC(=O)CSCC(=O)c1ccc(O)c(O)c1	24.8% (inactive)	-2.15	7.02
O=C(NCc1ccccc1)c1ccc(=O)[nH]n1	-5.75% (inactive)	-8.23	3.79
O=c1[nH]cnc2cc(-c3ccccc3)sc12	7.95% (inactive)	3.25	2.77
CCCCSc1nnc(-c2ccc(NC(C)=O)cc2)n1C	14.5% (inactive)	6.32	2.33
Cc1ccc(N2C(=O)CC(Cn3nc(C)cc3C)C2=O)cc1 (stereo not drawn)	5.93% (inactive)	-3.3	4
N#C/C(C(=O)NCc1ccco1)=C1/SC(Cc2ccc(F)cc2)C(=O)N1c1ccccc1 (stereo not drawn)	16.5% (inactive)	-3.7	7.66
O=S(=O)(/C=C/c1ccccc1)Nc1ccc2c(c1)OCO2	-3.8% (inactive)	-13.4	3.87
CCCCCCc1cc2cc(-c3nnc(-c4ccccc4O)o3)c(=O)oc2cc1O	47% (inactive)	17.7	6.21
c1ccc(OCc2nn3c(C4CCCCC4)nnc3s2)cc1	0.33% (inactive)	-3.2	2.15
c1ccc2c(c1)NC(c1ccncc1)n1c-2nc2ccccc21 (stereo not drawn)	16.4% (inactive)	-9.59	3.13
CC1(C)Cc2c(C#N)c(OCC(=O)c3ccc(Cl)cc3)nc(-c3ccoc3)c2CO1	18.7% (inactive)	21.9	4.85
CCCCCCSC1=C(C#N)C(c2ccccc2)CC(=O)N1 (stereo not drawn)	-14.4% (inactive)	-7.19	3.36
COc1ccc(/C(O)=C2/C(=O)C(=O)N(c3ncccn3)C2c2ccc(OC)c(OC)c2)cc1 (stereo not drawn)	59.3% (inactive)	10.6	4.07
CC(C)Cc1nc(N2CCN(C(=O)Cc3ccccc3)CC2)c(C#N)c2c1COC(C)(C)C2	-45.4% (inactive)	-6.01	0.93
CC1(C)Cc2c(c(N3CCOCC3)nc3sc(C#N)c(N)c23)CS1	16.1% (inactive)	12.8	14
CN1CCc2c(n(CC(O)CN3C(=O)c4ccccc4S3(=O)=O)c3ccccc23)C1=O (stereo not drawn)	3.96% (inactive)	-10.2	8.09
